Results reported in the supplement of paper PMC9177965.

Each compound was assayed on HT29 RNF43 G659fs (RNF43 659mut, CRISPR-edited) (assay: cell viability activity relative to DMSO (negative = inhibition); higher = more viable cells (less growth inhibition)). Settings: 5 µM; 96 h.
Description: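 Broad Repurposing Library primary screen at a single dose of 5 uM. HT29 sg-Ctrl and HT29 RNF43 G659fs CRISPR-edited isogenic cells were seeded at 2500 cells/well in 384-well plates in duplicate and treated for 96 h. Viability was read by CellTiter-Glo and reported as % activity relative to DMSO, with MG132 as the positive control (negative = growth inhibition).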

Row | SMILES | cell viability activity [%]
1 | O=C1C=C2C=C[C@@H]3C[C@@]2(O1)[C@H]1CCCCN31 | -29.8
2 | C/C=C(\C)C(=O)N[C@@H](c1ccccc1)[C@@H](O)C(=O)O[C@H]1C[C@@]2(O)[C@@H](OC(=O)c3ccccc3)[C@@H]3[C@]4(OC(C)=O)CO[C@@H]4C[C@H](O)[C@@]3(C)C(=O)[C@H](OC(C)=O)C(=C1C)C2(C)C | -68.1
3 | O=Cc1cn(Cc2ccc(Cl)cc2)c2ccccc12 | -38.7
4 | C[C@@]1(CO)[C@H](O)CC[C@@]2(C)[C@H]1CC[C@H]1C[C@@H]3C[C@@]12CC[C@]3(O)CO | -31.8
5 | CC[C@@]1(O)C(=O)OCc2c1cc1n(c2=O)Cc2cc3ccccc3nc2-1 | -94
6 | C/C(=C\c1csc(C)n1)[C@@H]1C[C@@H]2O[C@]2(C)CCC[C@H](C)[C@H](O)[C@@H](C)C(=O)C(C)(C)[C@@H](O)CC(=O)O1 | -51.7
7 | C/C1=C/C[C@@H](/C(C)=C/c2csc(C)n2)OC(=O)C[C@H](O)C(C)(C)C(=O)[C@H](C)[C@@H](O)[C@@H](C)CCC1 | -63.7
8 | O=C1/C(=C/c2ccccc2)C[C@@]2(O)C3Cc4ccc(O)c5c4[C@@]2(CCN3CC2CC2)[C@H]1O5 | -81.4
9 | Clc1cccc(SC2CCNCC2)n1 | -56.2
10 | CN(C)C(=S)SSC(=S)N(C)C | -72.8
11 | COc1ccc(C[C@H]2NC[C@H](O)[C@H]2OC(C)=O)cc1 | -91.2
12 | C[C@@H]1CC[C@@]2(OC1)O[C@H]1C[C@H]3[C@@H]4CC=C5C[C@@H](O[C@@H]6O[C@H](CO)[C@@H](O[C@@H]7O[C@@H](C)[C@H](O)[C@@H](O)[C@H]7O)[C@H](O)[C@H]6O[C@@H]6O[C@@H](C)[C@H](O)[C@@H](O)[C@H]6O)CC[C@]5(C)[C@H]4CC[C@]3(C)[C@H]1[C@@H]2C | -25.8
13 | C=C1[C@@H](C)[C@H]2[C@H](Cc3ccccc3)NC(=O)[C@]23OC(=O)/C=C/[C@H](O)CCC[C@@H](C)C/C=C/[C@H]3[C@@H]1O | -28.2
